This is a sample that favours compounds with a hit; in the whole collection about 3% have one here.
TRAIL sens C8 = caspase-8 TRAIL sensitization; inhibition (viability loss, TRAIL sensitization), % at 10 µM; 1% of 360,000 active; NB7+C8 cells + TRAIL, ATPlite viability luminescence; AID 624354;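 active = compounds causing at least 50% loss of cell viability in the single-dose screen, relative to plate controls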
SENP6 block = SENP6 protease inhibition. Recombinant SENP6 catalytic domain, aminoluciferin luminescence. inhibition, % at 10 µM. 1.8% of 330,000 active. AID 2599;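 active = inhibition above about 50% at the single tested dose, limit read from the data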
SENP7 block = inhibitors of human SENP7 protease | 1.5% of 330,000 active | inhibition, % at 5 µM | AID 434973 | recombinant SENP7, Z-RLRGG-aminoluciferin luminescence, 40 min;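 active = inhibition above about 50% at the single test dose, limit read from the data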
Target sequence (Q9BQF6 706-1050 limits assumed): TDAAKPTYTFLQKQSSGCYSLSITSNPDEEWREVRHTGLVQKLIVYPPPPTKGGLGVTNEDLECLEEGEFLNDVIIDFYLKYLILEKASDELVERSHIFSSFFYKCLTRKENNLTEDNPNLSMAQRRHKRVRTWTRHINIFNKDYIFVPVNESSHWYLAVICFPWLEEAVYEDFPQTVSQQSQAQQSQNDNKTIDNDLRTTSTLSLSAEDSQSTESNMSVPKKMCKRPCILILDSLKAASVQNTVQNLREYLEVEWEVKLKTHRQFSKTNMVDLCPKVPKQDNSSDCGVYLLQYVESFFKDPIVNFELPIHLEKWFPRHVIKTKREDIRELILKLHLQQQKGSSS
SENP8 block-1 = blocks human SENP8 cleavage of Nedd8 substrate | recombinant SENP8, Nedd8 substrate fluorescence | inhibition, % at 20 µM | 0.64% of 360,000 active; in the data active = inhibition mostly above about 40%, no sharp cut-off; inactive = mostly below about 27%
Target sequence (Q96LD8 whole entry, looked up): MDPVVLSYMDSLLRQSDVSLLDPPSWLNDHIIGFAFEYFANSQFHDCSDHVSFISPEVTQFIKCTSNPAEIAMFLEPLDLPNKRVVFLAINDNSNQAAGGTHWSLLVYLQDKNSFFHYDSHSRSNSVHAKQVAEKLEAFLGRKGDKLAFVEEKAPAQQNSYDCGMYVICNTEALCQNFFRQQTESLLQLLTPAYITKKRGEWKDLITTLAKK
SENP8 block-2 = SENP8 protease inhibition | inhibition, % at 10 µM | purified SENP8, Z-RLRGG-aminoluciferin cleavage, luminescence | AID 2540 | 1.2% of 330,000 active; in the data active = inhibition above about 50%
PPC-1+TRAIL kill = kills PPC-1 cancer cells in the presence of TRAIL; PPC-1 cells + TRAIL, ATPLite viability luminescence; cell killing (% activity), % at 4 µM or 5 µM; 0.41% of 220,000 active; AID 1443;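 active = cell killing above 50% in the first pass at 4 µM, then a duplicate retest at 5 µM averaging 50% or more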
SENP8 conf = confirmation of human SENP8 protease inhibitors | shares compounds with SENP8 block-1 | purified SENP8, Nedd8-AMC/pro-Nedd8 cleavage fluorescence, 30 min | inhibition, % at 25 µM | 15% of 1,400 active; in the data active = inhibition mostly above about 39%, no sharp cut-off; inactive = mostly below about 34%
Each line names hits and unclear results; the compound was inactive in the other large screens (follow-up assays come after a bar, where shown).

C=CCC(C(=O)OC)(C(=O)OC)c1ccc([N+](=O)[O-])cc1[N+](=O)[O-]	SENP8 block-1 42 | SENP8 conf inactive
COc1cc(O)c2c(c1)OC(c1ccc(O)cc1)CC2=O (stereo not drawn)	SENP8 block-1 74 | SENP8 conf inactive
CCN(C(=O)COC(=O)CSc1ccccc1)c1c(N)n(Cc2ccccc2)c(=O)[nH]c1=O	none (no result: PPC-1+TRAIL kill)
O=[N+]([O-])c1cc([N+](=O)[O-])c2n[nH]c(-c3ccccc3)c2c1	SENP8 block-1 35 | SENP8 conf inactive
CN(C(=S)NC(=O)c1ccc(F)cc1)C1CCCCC1	none (no result: PPC-1+TRAIL kill)
O=C(NNc1ccccc1[N+](=O)[O-])Nc1cccc(Cl)c1	SENP8 block-1 40 | SENP8 conf inactive
O=C(/C=C/c1ccc2c(c1)OCO2)c1ccc(O)cc1O	SENP8 block-1 40 (no result: SENP6 block, SENP7 block, SENP8 block-2, PPC-1+TRAIL kill) | SENP8 conf inactive
CCn1c(SCC(=O)N(C)c2ccccc2)nc2c([nH]c3ccccc32)c1=O	none (no result: PPC-1+TRAIL kill)
O=C(Nc1nccs1)C1CC(=O)N(CCc2ccc(F)cc2)C1 (stereo not drawn)	none (no result: PPC-1+TRAIL kill)
Nn1c(-c2ccccc2Cl)nnc1-c1ccccc1Cl	SENP8 block-1 40 | SENP8 conf inactive
O=C(/C=C/c1ccc(Cl)cc1)N1CCN(c2ccc(Cl)cc2[N+](=O)[O-])CC1	SENP8 block-1 43 | SENP8 conf inactive
COc1cc(C(c2c(C)[nH][nH]c2=O)c2c(C)[nH][nH]c2=O)ccc1OS(=O)(=O)c1ccc(C)cc1	SENP8 block-1 56 | SENP8 conf inactive
O=C1CC(c2ccc(O)cc2)Oc2cc(O)ccc21 (stereo not drawn)	SENP8 block-1 51 (no result: PPC-1+TRAIL kill) | SENP8 conf inactive
Cc1cc(-c2csc(N)n2)c(C)n1C	SENP8 block-1 43 | SENP8 conf inactive
O=C(NCCc1ccccc1)C(=O)NCC(c1ccco1)N1CCOCC1 (stereo not drawn)	SENP8 block-1 43 | SENP8 conf inactive
COc1ccc(-c2csc(CCN3N=C(C)CC3=O)n2)cc1	SENP8 block-1 59 | SENP8 conf 62
OC[C@H]1O[C@H](OCc2ccccc2)[C@H](O[C@@H]2OC[C@@H](O)[C@H](O)[C@H]2O)[C@@H](O)[C@@H]1O	SENP8 block-1 42 (no result: PPC-1+TRAIL kill) | SENP8 conf inactive
CC1(C)C=C2C(=NN(c3ccccc3)C(N)=C2C#N)CO1	SENP8 block-1 54 (no result: PPC-1+TRAIL kill) | SENP8 conf 97
O=C(CNC(=O)c1ccccc1F)N/N=C/c1cccs1	SENP8 block-1 42 (no result: PPC-1+TRAIL kill) | SENP8 conf inactive
CS(=O)(=O)c1ccc(C(=O)Nc2cccc(-c3nc4ccccc4[nH]3)c2)cc1	none (no result: PPC-1+TRAIL kill)
CN1CCC2(CC1)N=C(c1ccc(F)cc1)C(=S)N2C(=O)c1ccc(C(C)(C)C)cc1	SENP8 block-1 53 | SENP8 conf inactive
Cc1ccc(/C(N)=N/OC(=O)/C=C/c2ccccc2)cc1	none
COc1ccc(-c2cnc3c(NC(C)=O)cc(-c4ccc(C(=O)N5CCOCC5)cc4)cn23)cc1OC	none (no result: SENP6 block, SENP7 block, SENP8 block-2, PPC-1+TRAIL kill)
CC(=O)Nc1ccc(NC2=CC(=O)c3ccccc3C2=O)cc1	none (no result: PPC-1+TRAIL kill)
C[C@@H](NC(=O)/C(C#N)=C/c1ccc(O)c(O)c1)c1ccccc1	none (no result: PPC-1+TRAIL kill)
COc1cc(C(c2c(C)[nH][nH]c2=O)c2c(C)[nH][nH]c2=O)ccc1OS(=O)(=O)c1ccccc1	SENP8 block-1 42 | SENP8 conf inactive
O=C(Nc1ccc(N2CCOCC2)cc1)C1CCN(S(=O)(=O)Cc2ccccc2)CC1	SENP8 block-1 40 | SENP8 conf inactive
O=C(O)c1cccc(N2C(=O)c3ccc4c5c(ccc(c35)C2=O)C(=O)N(c2cccc(C(=O)O)c2)C4=O)c1	SENP8 block-1 50 | SENP8 conf 50
COc1ccc(N/C=C/C(=O)c2ccc(C)cc2)c([N+](=O)[O-])c1	SENP8 block-1 44 (no result: PPC-1+TRAIL kill) | SENP8 conf inactive
Cc1ccc(NC(=S)N/N=C/c2ccc(OCCC(C)C)cc2)c(C)c1	SENP8 block-1 41 | SENP8 conf inactive
C=C1C[C@@H]2C[C@@H]2CN(S(=O)(=O)c2ccc(C)cc2)[C@@H]1COCc1ccccc1	none (no result: SENP6 block, SENP7 block, SENP8 block-2, PPC-1+TRAIL kill)
O=C(CC(c1ccccc1)c1ccccc1)NCc1cccnc1	SENP8 block-1 41 | SENP8 conf inactive
Cc1ccccc1S(=O)(=O)N1C[C@H]2[C@H]3C(=O)N(c4ccccc4)C(=O)[C@H]3CC(=O)[C@H]2[C@@H]1c1ccc(Cl)cc1	none (no result: SENP6 block, SENP7 block, SENP8 block-2, PPC-1+TRAIL kill)
COc1ccccc1C(=O)N1CCN(S(=O)(=O)c2ccccc2)CC1	SENP8 block-1 46 | SENP8 conf inactive
CC(C)N1C(=O)CCC1C(=O)N1CCCc2ccccc21 (stereo not drawn)	SENP8 block-1 41 | SENP8 conf 67
C/C(=N\NC(=O)c1ccccn1)c1ccc(Cl)cc1	TRAIL sens C8 61, SENP8 block-1 55 | SENP8 conf inactive
CC(C)S(=O)(=O)c1ccc(C(=O)Nc2ccc(F)cc2F)cn1	none
CCN(CC)Cc1c(O)ccc2c(=O)c(-c3ccc4c(c3)OCCO4)coc12	none
O=C(CSc1nc2cc(Cl)ccc2s1)NCc1ccc2c(c1)OCO2	SENP8 block-1 44 | SENP8 conf inactive
Cc1ccc(C(=O)NCC(=O)OCc2cccc(Br)c2)cc1	none (no result: PPC-1+TRAIL kill)
Cc1cc2ccccn2c1C(=O)c1ccccc1F	SENP8 block-1 41 (no result: PPC-1+TRAIL kill) | SENP8 conf inactive
O=C(O)c1ccc([N+](=O)[O-])c2c1C(=O)c1ccccc1C2=O	none (no result: PPC-1+TRAIL kill)
O=C1NNC(c2ccccc2)=N/C1=C\c1ccco1	none
COc1cccc(NC(=O)c2nc(SC)ncc2Cl)c1	none (no result: PPC-1+TRAIL kill)
COc1ccc([N+](=O)[O-])cc1NC(=S)Nc1ccccc1	none
CN1CCC2(CC1)N=C(c1ccc(F)cc1)C(=S)N2C(=O)c1ccccc1	SENP8 block-1 55 | SENP8 conf 39
CC1CN(S(=O)(=O)c2cccc(C(=O)NCC(c3cccs3)N3CCOCC3)c2)CC(C)O1 (stereo not drawn)	none (no result: SENP6 block, SENP7 block, SENP8 block-2, PPC-1+TRAIL kill)
O=C(O)CCCC(=O)N1CCc2cc(S(=O)(=O)N3CCc4ccccc43)ccc21	none
CC1(C)CC2(CCO1)C(Nc1ccccc1)=NC(=S)N2CC(N)=O (stereo not drawn)	SENP8 block-1 45 | SENP8 conf inactive
CCOc1ccc(/C=N/NC(=O)c2ccncc2)cc1OC	none (no result: SENP6 block, SENP7 block, SENP8 block-2, PPC-1+TRAIL kill)
C/C=C/c1ccc(OCCCn2cncn2)c(OC)c1	SENP8 block-1 47 | SENP8 conf inactive
Cc1cc(C)nc(N2N=C(C(C)(C)C)CC2=O)n1	SENP8 block-1 63 | SENP8 conf 76
Cc1ccc(C2=N/C(=C\c3cccs3)C(=O)N2Nc2ccccc2)cc1	SENP8 block-1 42 | SENP8 conf inactive
Cc1c(Cl)cccc1-n1c(SCC(=O)N2CCC(C(=O)O)CC2)nnc1-c1ccncc1	none
O=C(c1ccccc1C(=O)N1CCN(c2ccccc2)CC1)N1CCN(c2ccccc2)CC1	SENP8 block-1 49 | SENP8 conf inactive
